Reference: the supplement of paper PMC6555819

What was measured:
Experiment in all cases: PBM binding z-score (relative to random genomic background probes); higher = stronger binding; sequences stand for … in GC…GCGATTGACAGCGTAGAATGAAGG
[1] = test system: PPARg:RXRa DBDmut IVT, anti-RXR (DBD mutation: RXRa K156A/R161A, NR concentration 270 nM, RXRa partner concentration 90 nM)
Summary of the method: (§1)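 Binding buffer was PBS pH 7.4 with 2% milk, 0.02% Triton X-100, 1 mM DTT, 0.2 mg/mL BSA and 0.4 mg/ml salmon testes DNA. In it, ligand-free nuclear receptor dimers were incubated 1 h on custom Agilent 4×180K protein-binding microarrays carrying double-stranded probes. Antibodies against each partner (one per run) detected binding, and z-scores were calculated against random background probes after regression normalization of scanned fluorescence.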

[2] = test system: PPARg:RXRa IVT, anti-PPARg (NR concentration 270 nM, RXRa partner concentration 90 nM)
Summary of the method: as §1

[3] = test system: PPARg DBDmut:RXRa IVT, anti-PPARg (DBD mutation: PPARg1 K132A/R137A, NR concentration 270 nM, RXRa partner concentration 90 nM)
Summary of the method: as §1

[4] = test system: PPARg DBDmut IVT, anti-PPARg (DBD mutation: PPARg1 K132A/R137A, NR concentration 270 nM)
Summary of the method: as §1

[5] = test system: PPARg homodimer (NR concentration 180 nM)
Summary of the method: as §1

[6] = test system: PXR:RXRa (NR concentration 270 nM, RXRa partner concentration 90 nM)
Summary of the method: as §1

[7] = test system: PXR homodimer (NR concentration 270 nM)
Summary of the method: as §1

[8] = test system: RARa:RXR (NR concentration 270 nM, RXRa partner concentration 90 nM)
Summary of the method: as §1

[9] = test system: RARa homodimer (NR concentration 270 nM)
Summary of the method: as §1

[10] = test system: RARb:RXRa (NR concentration 270 nM, RXRa partner concentration 90 nM)
Summary of the method: as §1

[11] = test system: RARb homodimer (NR concentration 270 nM)
Summary of the method: as §1

[12] = test system: RARg:RXRa (NR concentration 270 nM, RXRa partner concentration 90 nM)
Summary of the method: as §1

[13] = test system: RARg homodimer (NR concentration 270 nM)
Summary of the method: as §1

[14] = test system: RXRa DBDmut IVT, anti-RXR (DBD mutation: RXRa K156A/R161A, NR concentration 90 nM)
Summary of the method: as §1

[15] = test system: RXRa homodimer (NR concentration 180 nM)
Summary of the method: as §1

[16] = test system: THRa:RXRa (NR concentration 90 nM, RXRa partner concentration 90 nM)
Summary of the method: as §1

[17] = test system: THRa homodimer (NR concentration 90 nM)
Summary of the method: as §1

[18] = test system: VDR homodimer (NR concentration 270 nM)
Summary of the method: as §1

Sequence | PBM binding z-score [1] | PBM binding z-score [2] | PBM binding z-score [3] | PBM binding z-score [4] | PBM binding z-score [5] | PBM binding z-score [6] | PBM binding z-score [7] | PBM binding z-score [8] | PBM binding z-score [9] | PBM binding z-score [10] | PBM binding z-score [11] | PBM binding z-score [12] | PBM binding z-score [13] | PBM binding z-score [14] | PBM binding z-score [15] | PBM binding z-score [16] | PBM binding z-score [17] | PBM binding z-score [18]
TAGCCTAGGTCAGATCGGGACAGTATACGCTATA | 0.601 | 1.73 | -0.45 | -0.46 | 0.479 | 1.74 | -0.545 | 1.11 | -0.615 | 3.11 | 2.11 | 2.85 | 3.78 | -0.412 | 1.76 | 4.67 | 0.686 | -0.152
CGAACTAGGTCAGAACAGGACAGTGCAGGATGAT | 7.46 | 7.27 | 0.839 | 0.368 | 1.18 | 0.783 | 0.225 | 0.999 | 0.221 | 2.96 | 2.14 | 2.44 | 3.46 | 0.591 | 1.26 | 3.38 | 0.224 | 0.113
TGAATGAGGTTAAAGATAAGGGAACGTGGCGTCG | 2.35 | 2.62 | 1.71 | 0.597 | 0.427 | 1.37 | 0.106 | 2.09 | -0.181 | 2.04 | 0.5 | 2.21 | 1.32 | 1.25 | 2.88 | 2.37 | 0.283 | 0.766
CCTACTGGGCCAAGATCATTGATCAGTCAAAGCA | 3.49 | 2.81 | -0.235 | -0.518 | -0.385 | -0.498 | -0.795 | -0.319 | -0.424 | -0.341 | -0.51 | -0.246 | -0.13 | -0.666 | -0.589 | -0.314 | -0.633 | -0.179
TCTTGTAGATCAACAGGAGCTTAAGAAAGATCGA | 1.16 | 0.103 | 0.548 | -0.235 | -1.17 | -0.361 | -0.82 | -0.535 | -0.604 | -0.522 | -1.46 | 0.118 | -0.187 | -0.0794 | -0.154 | -0.552 | -1.65 | -0.768
TCGAGTATGTTACCAATGGGGCATTCAGCTTTCT | 1.25 | 0.121 | -0.168 | -0.0708 | -0.422 | 0.0821 | -0.273 | 0.0781 | -0.543 | -0.0471 | -0.135 | -0.111 | -0.492 | 0.904 | -0.0794 | -0.318 | -0.731 | -0.375
AGAACGCGGGCAATGAGTTGATAGCACGGGTGGC | 0.179 | -0.0527 | 0.2 | -0.67 | -0.548 | -0.0595 | 0.229 | -0.166 | -0.629 | 0.349 | -0.332 | 0.0304 | 0.194 | -0.0914 | 0.299 | -0.395 | -1.04 | 0.678
